High-throughput results deposited in PubChem BioAssay by several laboratories.
KLF5 inhibitor – suppresses KLF5 promoter-driven expression. DLD-1 KLF5 promoter-luciferase reporter, luminescence. inhibition, % at 5 µM. 290,000 tested, 0.23% active;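 active = inhibition above a per-plate limit of that plate's mean compound inhibition plus 3 SD, cut at about 60% in these data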;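 also: higher means less KLF5 promoter-driven luciferase light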
Ba/F3 V617F tox – loss of viability in JAK2V617F-driven Ba/F3 cells. inhibition, % at 5.6 µM. Ba/F3 EpoR-JAK2V617F viability, ATP luminescence. 220,000 tested, 1.1% active;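 active = inhibition above the campaign mean plus 3 SD over all tested compounds, cut at about 24% in these data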;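 also: cytokine-independent growth of Ba/F3 cells driven by EpoR plus mutant JAK2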
BaF3 tox – counter-screen for JAK2V617F inhibitors: parental Ba/F3 viability inhibitors; CellTiter-Glo ATP luminescence; inhibition, % at 5.6 µM; 220,000 tested, 1.1% active; AID 1486;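 active = inhibition above a per-campaign cutoff, the mean inhibition of all tested compounds plus 3 SD, cut at about 27% in these data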
IEC-6 tox – counter-screen for KLF5 inhibitors: cytotoxicity in IEC-6 cells; IEC-6 cytotoxicity, luminescence viability; inhibition, % at 5 µM; 290,000 tested, 0.78% active
APP transl inh – APP translation inhibition; SH-SY5Y APP 5'UTR-luciferase reporter, luminescence; inhibition, % at 2 µM; 190,000 tested, 0.82% active;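 active = inhibition above a set limit, derived from the sample mean plus 3 SD, cut at about 45% in these data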
IEC-6 cytotox cf – confirmation of cytotoxic compounds in rat IEC-6 intestinal epithelial cells; shares compounds with IEC-6 tox; IEC-6 rat intestinal epithelial viability, luminescence; inhibition, % at 5 µM; 1,900 tested, 63% active; AID 1907
A number is an active result; 0 = inactive; - = no result given. Hits are enriched below; roughly 1.9% of the tested compounds scored in any of these assays. Rule as the data show it, unless noted: active = inhibition above about 22%; inactive = the rest.

SMILES	KLF5 inhibitor	Ba/F3 V617F tox	BaF3 tox	IEC-6 tox	APP transl inh	IEC-6 cytotox cf
CN(C)CC(CCC(CN(C)C)C(O)(c1ccccc1)c1ccccc1)C(O)(c1ccccc1)c1ccccc1 (centres undefined)	0	-	-	45	-	42
COC(=O)c1nn(-c2ccc3c(c2)OCO3)cc1O	0	0	0	0	0	-
CCOC(=O)c1ccc(-c2ccc(C3Nc4ccccc4C(=O)N3O)o2)cc1 (centres undefined)	0	0	0	0	0	-
O=C1N/C(=C\c2nc3ccccc3s2)c2ccccc21	0	0	0	0	-	-
Cc1cc(Cl)cc(C)c1OCCn1ccnc1	0	-	-	44	-	0
COc1ccc(CCNc2ncnc3sc(C)cc23)cc1OC	0	-	-	27	-	27
O=[N+]([O-])c1cc(CN2CCOCC2)c2cccnc2c1O	0	0	0	0	0	-
O=C(c1ccc(CS(=O)c2ccccc2Cl)o1)N1CCN(c2ccccc2)CC1 (centres undefined)	0	-	-	80	-	57
O=c1cc(-c2ccccc2)[nH]c2cc(Cl)ccc12	0	80	46	57	95	58
CCc1ccc(-n2cc(-c3ccc(F)cc3)[n+]3c2SCCC3)cc1	0	83	74	28	0	26
COc1ccc(NC(=O)N2CCN(c3cccc(C(F)(F)F)c3)CC2)cc1	0	0	0	24	0	0
COc1ccc(/C=N\NC(=O)c2ccccc2F)cc1COc1ccc(F)cc1F	0	-	-	80	-	62
COc1ccc2cc1Oc1ccc(cc1)CC1c3c(cc(OC)c4c3Oc3cc5c(cc3O4)CCNC5C2)CCN1C (centres undefined)	0	0	0	45	-	0
O=C(N/N=C/c1cccs1)c1ccc2ccccc2c1	0	-	-	29	-	0
O=[N+]([O-])c1c(Nc2ccccc2O)cc(Cl)c2nonc12	0	-	-	96	-	43
CCn1c(SCC(=O)c2ccccc2)nc2ccccc2c1=O	0	0	0	61	0	37
CC(=O)/C(C#N)=C1\NC(=O)C(Cc2ccc(F)cc2)S1 (centres undefined)	0	0	0	72	-	48
COc1cccc(C(=O)Nc2nc3ccccc3[nH]2)c1	0	0	0	0	0	-
S=C(NCCN1CCOCC1)N/N=C/c1cccs1	0	-	-	30	-	0
COc1cc(OC)nc(-n2ncc(Br)c(Br)c2=O)n1	0	96	87	56	94	70
COc1cc2c(cc1OC)CN(Cc1cc(OC)c3c(c1)OCO3)CC2	0	-	-	0	-	-
Cc1ccnc(NC(=O)COc2ccccc2[N+](=O)[O-])c1	0	0	0	0	0	-
Cc1sc(NC(=S)NC(=O)CCc2ccccc2)c(C(N)=O)c1C	0	75	75	27	95	71
O=C(NCc1cccnc1)c1ccc([N+](=O)[O-])o1	0	0	0	32	0	0
CCCCc1ccc(NC(=O)Nc2cnccn2)cc1	0	-	-	45	-	23
SMILES	KLF5 inhibitor	Ba/F3 V617F tox	BaF3 tox	IEC-6 tox	APP transl inh	IEC-6 cytotox cf
O=C(c1ccc(Br)cc1)C(CN1CCOCC1)c1ccccc1 (centres undefined)	0	-	-	26	-	0
CCC(=Nc1ccccc1OC)C1=C(O)CC(c2ccccc2)CC1=O (centres undefined)	0	0	0	0	0	-
Cc1nn(C)c(C)c1/C=N/NC(=O)C(C)(C)Oc1ccc(Cl)cc1	0	0	0	0	0	-
Cc1ccc(OCC(=O)c2ccc3c(c2)CCCC3)cc1C	0	0	0	0	0	-
Cc1cc(N/N=C/c2ccc(O)cc2O)nc(-n2nc(C)cc2C)n1	0	0	0	79	53	47
CN(C)c1nc2ccccc2n(C)c1=O	0	0	0	0	0	-
CN(Cc1ccsc1)C(=O)CCc1nnc(Cc2c[nH]c3ccccc23)o1	0	0	0	0	0	-
O=C(Nc1ccc(F)cc1F)c1ccc(-n2cccn2)nc1	0	0	0	0	0	-
NNC(=O)c1cc2ccccc2[nH]1	0	0	0	32	90	0
CCOCCCNc1ncnc2c1[nH]c1ccccc12	0	0	0	0	0	-
COc1ccc(OC)c(-c2cc(-c3cccnc3)nc(N)c2C#N)c1	0	84	45	35	-	52
Cc1[nH]c2ccccc2c1/C=N/Nc1nc(Nc2ccccc2)nc(N2CCOCC2)n1	0	32	41	76	0	93
CC(CN1CCOCC1)OC(=O)C1COc2ccccc2O1 (centres undefined)	0	0	0	0	0	-
CSc1ccc(CNC(=O)Cc2ccc(NC(=O)C3=C(C)OCCS3)cc2)cc1	0	-	-	27	-	35
COc1ccc(C(Nc2cc(C)ccn2)c2ccc3ccc(C)nc3c2O)cc1 (centres undefined)	0	0	0	0	-	-
Cc1cc(N)n2ncc(-c3ccc(Cl)cc3)c2n1	0	0	0	25	0	26
Fc1ccc(NC(=S)N2CCOCC2)c(F)c1	0	-	-	0	-	-
O=[N+]([O-])c1ccccc1-n1cnc2ccccc21	0	0	0	0	0	-
O=C(Nc1ccc(S(=O)(=O)N2CCOCC2)cc1)c1cc(-c2cc(Cl)ccc2O)n[nH]1	0	77	60	36	-	0
C1=Nc2c(Nc3ccccc3)ncnc2Oc2ccccc21	0	0	0	53	0	33
COc1ccc(-c2c[n+]3c(n2-c2ccc(C)cc2)CCCCC3)cc1	0	94	73	29	-	0
O=C(CSc1ncccc1C(=O)O)NC12CC3CC(CC(C3)C1)C2	0	0	0	0	0	-
Cc1ccc(/C=N/NC(=O)c2ccc3ccccc3c2)s1	0	-	-	82	-	50
COc1ccc2nc(NC(=O)C3CC(=O)N(c4ccccc4)C3)sc2c1 (centres undefined)	0	-	-	0	-	-
CNc1c(NS(=O)(=O)c2ccc(OC)cc2)c(=O)oc2ccccc12	0	-	-	0	-	-
SMILES	KLF5 inhibitor	Ba/F3 V617F tox	BaF3 tox	IEC-6 tox	APP transl inh	IEC-6 cytotox cf
CCc1ccc2oc(C(=O)N3CCN(c4ccccc4OC)CC3)cc(=O)c2c1	0	-	-	31	-	55
Cc1noc(C)c1COc1cccc(C(=O)OCC(=O)N2CC(=O)Nc3ccccc32)c1	0	0	0	79	93	43
CCc1ccc(C2CC(c3ccccc3Cl)Nc3nc(N)nn32)cc1 (centres undefined)	0	0	0	0	0	-
c1cncc(-c2nn3cnnc3s2)c1	0	0	0	0	0	-
Fc1ccc(NC(=S)N2CCOCC2)cc1Cl	0	97	100	58	0	0
O=C(CCc1ccc(O)cc1)NNC(=S)NCCc1ccccc1	0	0	0	0	-	-
Cc1cc(C(=O)C(=O)N(C)C)c(C)n1-c1ccc(Cl)c(Cl)c1	0	0	0	0	0	-
N#CC1=C(N)Oc2cc(N)ccc2C1c1cccc(F)c1 (centres undefined)	0	-	-	51	-	42
COc1ccc(-c2nn(-c3ccccc3)cc2/C=N/O)cc1OC	0	-	-	27	-	0
CCN(CC)CCNc1ccc(CO)c2sc3ccccc3c(=O)c12	0	66	47	54	0	64
CCOc1cc(/C=C2\CN(CC)C/C(=C\c3ccc(O)c(OCC)c3)C2=O)ccc1O	0	-	-	74	-	23
